Sampled rows, rich in hits. Any-hit rate of the full collection: about 4.4%.
TRHR ag = qHTS for Small Molecule Agonists and Allosteric Enhancers of Human TRH Receptor: Primary Screen for Agonists; 360,000 compounds, 0.18% hits; activation, % at 2 µM; TRHR cells, calcium flux fluo-8, FDSS agonist mode; further: 0% is about no effect
Target sequence (P34981 whole entry, looked up): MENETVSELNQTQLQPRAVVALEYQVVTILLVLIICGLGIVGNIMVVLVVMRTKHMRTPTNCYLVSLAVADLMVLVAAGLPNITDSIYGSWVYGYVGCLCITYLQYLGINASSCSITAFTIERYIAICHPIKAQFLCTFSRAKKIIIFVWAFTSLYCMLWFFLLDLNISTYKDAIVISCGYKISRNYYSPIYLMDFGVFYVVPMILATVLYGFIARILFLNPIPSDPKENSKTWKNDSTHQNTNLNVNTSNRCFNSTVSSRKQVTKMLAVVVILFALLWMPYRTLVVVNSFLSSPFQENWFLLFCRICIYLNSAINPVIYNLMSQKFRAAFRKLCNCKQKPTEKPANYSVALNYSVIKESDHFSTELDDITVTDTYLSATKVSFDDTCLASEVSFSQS
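Fluo-8-loaded TRHR cells; 10 s baseline, compound added, kinetic Ca2+ fluorescence read 1/s, agonist mode.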
D1 agonist = Allosteric Agonists of the Human D1 Dopamine Receptor: qHTS; activation, % at 2 µM; 360,000 compounds, 1% hits; D(1A) dopamine receptor (Homo sapiens), P21728; HEK293 T-REx D1 cells, calcium flux, agonist mode; AID 504660, 2011; further: 0% is about no effect
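Inducible HEK293 T-REx D1 cells, force-coupled to calcium signalling, were plated at 4000 cells/well with tetracycline and held overnight at 30 C. After no-wash calcium dye loading, compound-evoked calcium rise over 180 s flagged agonists.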
USP1-UAF1 inh = Inhibitors of USP1/UAF1: Primary Screen. recombinant USP1/UAF1, Ub-Rhodamine cleavage fluorescence. Potency, µM (highest dose often 57.1 µM), for the others: at the highest dose activity change, negative = inhibition, most hits filed as inhibitors. 390,000 compounds, 0.23% hits; active means well fitted inhibition curve with a large enough effect; inconclusive means small, poorly fitted or top-dose-only effect; inactive means no such curve, though single readings can be large or run the other way; further: potency means the concentration at half of the fitted maximal effect; on the % scale 0 is the no-effect control and ±100 the full control effect; nearly all actives have a fitted effect of over 60% in size
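USP1/UAF1 complex at 1 nM was preincubated with compound for 15 min at room temperature, then Ub-Rho substrate (150nM final) was added. Fluorescence (480/540 nm) was read kinetically, 6 reads every 60 seconds.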
D1 antag = Antagonist of Human D 1 Dopamine Receptor: qHTS; D(1A) dopamine receptor (Homo sapiens), P21728; AID 504652, 2011; activity change, negative = inhibition, % at 10 µM; 360,000 compounds, 3.2% hits; HEK293 TREx D1 cells, calcium flux, dopamine EC80; hits give low values; in the data active means activity change below about -30%; further: on the % scale 0 is the no-effect control and ±100 the full control effect
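Tetracycline-induced HEK293 T-REx cells with force-coupled D1 receptor were loaded with a no-wash calcium dye. Compound was added after a 10 s baseline and read kinetically for 180 s; EC80 dopamine was then added and calcium flux followed another 180 s.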
TRHR PAM = qHTS for Small Molecule Agonists and Allosteric Enhancers of Human TRH Receptor: Primary Screen for Enhancers. Thyrotropin-releasing hormone receptor (Homo sapiens), P34981. TRHR cells, fluo-8 calcium fluorescence, EC20 TRH enhancement. enhancement, % at 2 µM. 360,000 compounds, 0.66% hits; in the data active means enhancement above about 30%; further: 0% is about no effect
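Enhancer read-out: after compound pinning and an initial kinetic agonist-mode read, an EC20 of TRH (10 nM final) was injected and fluo-8 calcium signal (Ex 480/Em 530) followed at 1 s/cycle for 100 cycles in TRHR-expressing cells.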
D1 potentiator = Potentiators of Human D1 Dopamine Receptor: qHTS | AID 504651, 2011 | HEK293 TREx D1 cells, calcium flux, dopamine EC20 potentiation | potentiation, % at 10 µM | 360,000 compounds, 0.036% hits; in the data active means potentiation above about 30%; further: 0% is about no effect
Numbers without * were called inactive; ? = inconclusive; nt = no result given; ! = a repeat was not active. Unless noted, no stated cut-off is given here; in the data, active means activation above about 30%; inactive means the rest.

SMILES	TRHR ag	D1 agonist	USP1-UAF1 inh	D1 antag	TRHR PAM	D1 potentiator
CN(C)C(=O)Oc1ccc(OC(=O)N(C)C)cc1	0	1	-15%	-5	7	-1
O=C(COc1ccc2ccccc2c1)N1CCN(C2CCN(Cc3ccccc3)CC2)CC1	1	26	-10%	-46*	1	-12
CC1CN(c2ccccc2)NC1=O (stereo unspecified)	0	0	?	-13	2	-1
N#Cc1cccc(NC(=O)c2sc3nc4c(cc3c2N)N2CCC4CC2)c1	1	0	-6%	-10	-12	-1
COc1ccc(CNCCc2ccc(Cl)cc2)c(OC)c1OC	2	20	2%	-70*	3	0
COc1ccc(/C=C/c2nc3ccccc3c(=O)n2-c2ccc(C)cc2)cc1O	-1	-5	4%	-5	-7	0
O=[N+]([O-])c1ccc(NCc2ccccc2)c2nonc12	215*	593*	22µM*	-59*	-28	-2
COc1ccccc1-n1c(/C=C/c2ccc(O)cc2)nc2ccccc2c1=O	1	2	-17%	-30*	39*	0
CNC(=O)c1cccn(Cc2ccc(C(F)(F)F)cc2)c1=O	1	6	-8%	1	-7	-3
O=C(COc1ccccc1Cl)N1CCN(CCc2ccncc2)CC1	0	10	-19%	4	2	-1
O=C(Nc1ccc(Oc2ccc(Cl)cc2)c(Cl)c1)c1cc(I)cc(I)c1O	-1	11	?	-23	-2	-4
CCCN1CCC[C@H](c2cccc(O)c2)C1	0	1	6%	5	0	-2
Cc1ccc(Nc2nnc(-c3ccc(C)c(S(=O)(=O)NCc4nc5ccccc5[nH]4)c3)c3ccccc23)cc1	1	4	?	12	2	-1
COc1ccccc1CNC(=O)CCC1N=C2c3ccccc3N=C(SCc3cccc(Cl)c3)N2C1=O (stereo unspecified)	0	9	?	4	9	3
Cc1cccc(N2CCc3c2nc2ccccc2c3N)c1	1	6	?	-32*!	4	-9
Nc1ccc2ccc3cccc[n+]3c2c1	65*	131*	28µM*	-26	9	12
Cc1ccc(CN2C3CCCC2CC(NC(=S)NCc2ccccc2)C3)cc1 (stereo unspecified)	8	34*	-21%	-75*	-6	2
COc1ccccc1-n1c(/C=C/c2ccccc2)nc2ccccc2c1=O	1	-1	6%	14	5	3
O=C1NC(=O)C(=Cc2ccc(OCC(=O)N3CCOCC3)cc2)C(=O)N1	-3	3	-12%	-37*	6	0
Cc1cccc(-n2c(O)c(/C=C/C=Nc3ccccc3)c(=O)[nH]c2=O)c1	19	34*	?	-1	-2	2
CN1CCc2cccc(Cl)c2CC1	1	0	-29%	-64*	0	-7
COc1cccc(C2SCC(=O)Nc3c2c(C)nn3-c2ccc(C)c(Cl)c2)c1OC (stereo unspecified)	-1	0	3%	-6	4	-3
CCCCn1c(NS(=O)(=O)c2ccccc2)c(C(=O)OCC)c2nc3ccccc3nc21	0	15	22µM*	-8	13	-4
CC(C)CCNC(=O)Cn1c(=O)oc2cc(S(=O)(=O)N3CCc4ccccc43)ccc21	0	7	?	-24	-4	-4
O=C(CCn1nc(-c2ccc(Cl)cc2)ccc1=O)N1CCC2(CC1)OCCO2	0	1	-8%	-2	-4	1
SMILES	TRHR ag	D1 agonist	USP1-UAF1 inh	D1 antag	TRHR PAM	D1 potentiator
COc1ccc(OCC(=O)N2CCN(Cc3cccc(OC)c3OC)CC2)cc1	0	1	?	-14	2	-1
CN(C)C(=O)Oc1ccc(OCc2nc3ccccc3[nH]2)cc1	0	16	0%	-48*	-4	-8
COc1ccc(CNCCc2cccc(F)c2)c2ccccc12	2	37*	nt	29	18	4
COc1ccc(NC(=O)c2cccn(Cc3ccc(Cl)cc3)c2=O)c(OC)c1	2	2	-17%	-40*	-2	0
CN(C)c1ccc(CNC(=O)Cn2c(=O)oc3cc(S(=O)(=O)N4CCCCCC4)ccc32)cc1	0	4	?	-15	-1	-5
CN1C(=O)C(=Cc2ccc(N3CCCCCC3)o2)C(=O)N(C)C1=S	25	27	25µM*	4	8	1
CCCCCCOc1ccc(CN2CCN(C)CC2)cc1	2	31*	-9%	-18	2	-10
CN1C(=O)C(=Cc2ccc(-c3cccc(Cl)c3)o2)C(=O)N(C)C1=O	-1	2	nt	-9	15	5
CCN1CCN(C(=O)COc2ccc(S(=O)(=O)N3CCOCC3)cc2Cl)CC1	1	0	-11%	6	-16	-1
COc1cc2c(cc1O)[C@@H]1Cc3ccc(OC)c(O)c3CN1CC2	0	-1	14µM*	-90*	-2	-7
CCCC1=Nc2cc(C(=O)NC3CCC(C)CC3)ccc2Sc2ccccc21 (stereo unspecified)	0	3	?	14	0	-1
N#CC(C#N)=Cc1ccc(N2CCCC2)cc1	6	37*	-26%	-27	2	-11
O=C(Nc1ccc(Br)cc1C(=O)c1ccccc1Cl)c1ccccc1F	0	2	-13%	-11	-3	-3
O=C(Nc1ccc2c(c1)OCCO2)c1cccn(Cc2cccc([N+](=O)[O-])c2)c1=O	0	-2	-29%	nt	-3	-2
CCCN1CCC[C@@H](c2cccc(O)c2)C1	1	-2	-10%	-54*	-5	-6
COc1ccc(OC)c(CCNCc2c(C(=O)O)c(C)n(Cc3ccc(F)cc3Cl)c2C)c1	0	2	-4%	-5	-4	-1
COc1ccc(OC)c(N=Cc2c(O)n(Cc3ccccc3)c(=S)[nH]c2=O)c1	24	27	28µM*	12	-2	-2
CCOc1ccccc1NC(=O)c1cccn(Cc2ccccc2C)c1=O	0	7	-12%	29	-2	2
